Assay outcomes: PubChem BioAssay, The Scripps Research Institute Molecular Screening Center
A selection: hits, their analogues and other compounds. The true share with any hit is near 3.5%.
TEAD-YAP block: TEAD-YAP interaction inhibition. HEK-TIYL cells, TEAD-Gal4/YAP UAS-luciferase luminescence. inhibition, % at 9.12 µM. 640,000 compounds, 1.4% hits. AID 1259422; in the data active means inhibition above about 32%;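 further: 0% = median of test compound wells and 100% = reference inhibitor wells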
FBW7 activator: activators of human E3 ligase FBW7. AlphaScreen FBW7–phospho-cyclin E peptide binding, activator screen. normalized activity (activation), % at 26.1 µM. 650,000 compounds, 0.13% hits; in the data active means normalized activity above about 1.9%;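 further: purified mutant Fbw7 with reduced substrate affinity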
Target sequence (Q969H0 whole entry, looked up): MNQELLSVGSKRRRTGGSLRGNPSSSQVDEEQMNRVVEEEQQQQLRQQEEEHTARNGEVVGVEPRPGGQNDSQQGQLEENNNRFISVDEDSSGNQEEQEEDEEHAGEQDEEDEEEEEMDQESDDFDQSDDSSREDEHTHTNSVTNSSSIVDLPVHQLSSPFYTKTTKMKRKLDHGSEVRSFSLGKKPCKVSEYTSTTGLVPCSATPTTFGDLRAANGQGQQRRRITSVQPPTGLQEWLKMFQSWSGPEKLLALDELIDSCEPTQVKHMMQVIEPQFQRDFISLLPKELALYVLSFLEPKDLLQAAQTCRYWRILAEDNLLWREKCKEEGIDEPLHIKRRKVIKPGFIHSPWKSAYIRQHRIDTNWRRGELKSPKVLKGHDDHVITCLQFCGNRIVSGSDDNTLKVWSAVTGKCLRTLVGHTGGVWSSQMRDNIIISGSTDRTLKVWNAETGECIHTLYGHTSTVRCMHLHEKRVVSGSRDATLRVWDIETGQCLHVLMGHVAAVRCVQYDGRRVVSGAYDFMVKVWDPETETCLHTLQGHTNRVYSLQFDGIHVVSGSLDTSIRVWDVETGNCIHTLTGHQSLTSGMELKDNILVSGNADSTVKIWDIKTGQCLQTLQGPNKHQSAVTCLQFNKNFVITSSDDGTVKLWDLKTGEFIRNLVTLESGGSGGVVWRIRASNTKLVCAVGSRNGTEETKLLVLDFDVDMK
MITF inh: inhibitors of human MITF; O75030; AlphaScreen MITF homodimerization, bead proximity signal; inhibition, % at 2.6 µM; 650,000 compounds, 0.91% hits; in the data active means inhibition above about 50%;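 further: 0% = vehicle wells with protein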
GPR151 activ: human GPR151 activation. Q8TDV0. PathHunter beta-arrestin GPR151 cells, luminescence. activation, % at 11.2 µM. 650,000 compounds, 1% hits; in the data active means activation above about 4.9%;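 further: 0% = median of compound wells and 100% = cells with positive control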
* = called active by the depositor.

`O=C(Nc1ccc(CN2CCOCC2)cc1)c1ccc(OCc2ccccc2)cc1` gave TEAD-YAP block 13, FBW7 activator 0, MITF inh 2 and GPR151 activ 0.
COc1cccc(Nc2nc(-c3ccc(OC)c(F)c3)cs2)c1 was read as TEAD-YAP block 19, FBW7 activator 0, MITF inh 9 and GPR151 activ 0.
`CNC(=O)c1cccnc1Nc1cc(NC(=O)Cc2ccc(OC)cc2)ncc1C(F)(F)F` gave TEAD-YAP block 70*, FBW7 activator 0, MITF inh -10 and GPR151 activ 3.
`COC(=O)c1ccc(C(=O)OC)c(NC(=O)/C=C/c2cccc([N+](=O)[O-])c2)c1` gave TEAD-YAP block 10, FBW7 activator 1, MITF inh 11 and GPR151 activ 2.
Screening COc1ccc(Cc2nnc(C3CCN(C(=O)Cn4cnc5ccccc54)CC3)s2)cc1 returned TEAD-YAP block 54*, FBW7 activator 0, MITF inh -3 and GPR151 activ 2.
Screening Cc1ccc(-c2[nH]ncc2CN(C)Cc2c(C)n[nH]c2C)cc1C returned TEAD-YAP block 7, FBW7 activator 0, MITF inh 1 and GPR151 activ -2.
`C(=N\Nc1ccc2ccccc2n1)/c1ccc2c(c1)OCCO2` gave TEAD-YAP block 80*, FBW7 activator 0, MITF inh 3 and GPR151 activ -1.
`CCCCNC(=O)c1cccc2c1C(=O)N(c1ccc(OC)cc1)C2` gave TEAD-YAP block -5, FBW7 activator 1, MITF inh 16 and GPR151 activ 1.
For COCC(=O)NC(c1ccc(OC)cc1)c1nccn1C (stereo unspecified) the results were TEAD-YAP block -2, FBW7 activator 0, MITF inh 17 and GPR151 activ -1.
For O=c1[nH]c(/C=C\c2ccc(O)c(O)c2)nc(O)c1[N+](=O)[O-] the results were TEAD-YAP block 2, FBW7 activator 1, MITF inh 85* and GPR151 activ -1.
For COc1cccc(-n2c(CN3CCSCC3)n[nH]c2=S)c1 the results were TEAD-YAP block -2, FBW7 activator 0, MITF inh 38 and GPR151 activ 4.
COC(=O)c1ccc(C)c(NS(=O)(=O)c2ccc(OC)c(Cl)c2)c1 was read as TEAD-YAP block 41*, FBW7 activator 0, MITF inh -5 and GPR151 activ -1.
Screening CC(=O)Nc1cccc(Oc2ccc3c(c2)C(=O)N(c2cccc(Cl)c2)C3=O)c1 returned TEAD-YAP block 80*, FBW7 activator 0, MITF inh -7 and GPR151 activ -6.
Screening COC(=O)c1cc(C(=O)OCC(=O)NC2CCCCC2C)cc([N+](=O)[O-])c1 (stereo unspecified) returned TEAD-YAP block -3, FBW7 activator 0, MITF inh -1 and GPR151 activ 1.
CCCN(CCC)S(=O)(=O)c1ccc(NS(C)(=O)=O)cc1 was read as TEAD-YAP block -1, FBW7 activator 0, MITF inh 0 and GPR151 activ 0.
`CNC(=O)c1ccccc1Nc1ccnc(Nc2ccccn2)c1` gave TEAD-YAP block 76*, FBW7 activator -1, MITF inh 5 and GPR151 activ 0.
`CCC(C)NC(=O)N1CCC(n2nccc2NC(=O)Nc2cccc(F)c2)CC1` (stereo unspecified) gave TEAD-YAP block 8, FBW7 activator 1, MITF inh 9 and GPR151 activ 0.
Screening O=C(Cc1cccs1)N/N=C\C=C\c1ccccc1 returned TEAD-YAP block -40, FBW7 activator 0, MITF inh 9 and GPR151 activ 0.
O=C(N/N=C/c1ccccc1O)C(=O)Nc1ccccn1 was read as TEAD-YAP block -16, FBW7 activator -2, MITF inh 61* and GPR151 activ 0.
`CCOC(=O)c1ccccc1NC(=O)c1ccoc1C` gave TEAD-YAP block 7, FBW7 activator 0, MITF inh 11 and GPR151 activ 1.
Screening NN1C(=O)/C(=C\c2ccco2)SC1=S returned TEAD-YAP block 2, FBW7 activator 0, MITF inh 75* and GPR151 activ -1.
`Cc1c(C(=O)NC2CCCCC2)sc2ncn(CC(=O)N3CCCCC3C)c(=O)c12` (stereo unspecified) gave TEAD-YAP block 0, FBW7 activator 2.0*, MITF inh 22 and GPR151 activ 0.
`O=C(Nc1ccc2oc(-c3ccccc3)nc2c1)c1ccc(Cl)c([N+](=O)[O-])c1` gave TEAD-YAP block -14, FBW7 activator 0, MITF inh 2 and GPR151 activ -1.
`O=C(Cc1ccc(Br)cc1)c1ccc(O)cc1O` gave TEAD-YAP block -17, FBW7 activator 0, MITF inh -1 and GPR151 activ 0.
`N=C(N)c1ccc(N)cc1` gave TEAD-YAP block -12, FBW7 activator 0, MITF inh -4 and GPR151 activ 1.
For Cc1ccc(C2C(C#N)=C(SCC(=O)Nc3cccc(C)c3C)NC3=C2C(=O)CCC3)o1 (stereo unspecified) the results were TEAD-YAP block 64*, FBW7 activator 0, MITF inh -12 and GPR151 activ 1.
c1ccc(OCCNc2cc(Nc3ccc(-n4ccnc4)cc3)ncn2)cc1 was read as TEAD-YAP block -14, FBW7 activator 0, MITF inh -9 and GPR151 activ -2.
COc1cccc(/C=N/Nc2ccc([N+](=O)[O-])cc2)c1O was read as TEAD-YAP block -49, FBW7 activator 1, MITF inh 10 and GPR151 activ -2.
`Cc1ccccc1C(=O)Nc1ccc(OC(=O)c2ccccc2C)cc1` gave TEAD-YAP block 64*, FBW7 activator 0, MITF inh -4 and GPR151 activ 3.
`COc1ccc(-c2nnc(SCC(=O)Nc3ccc(N)cc3)n2-c2ccccc2)cc1` gave TEAD-YAP block -2, FBW7 activator 6.5*, MITF inh -92 and GPR151 activ 0.
Screening Cc1ccc2sc(-c3ccc(N)cc3)nc2c1 returned TEAD-YAP block 87*, FBW7 activator 0, MITF inh 7 and GPR151 activ -8.
`NC1=NC2(CCCCCC2)n2c(nc3ccccc32)N1` gave TEAD-YAP block 78*, FBW7 activator 0, MITF inh 4 and GPR151 activ -1.
CCCc1ccc(C(=O)Nc2nc3ccccc3s2)cc1 was read as TEAD-YAP block 38*, FBW7 activator 0, MITF inh 3 and GPR151 activ -3.
`COc1cccc(-n2nnc(C(=O)Nc3cc(C)ccc3OC)c2C)c1` gave TEAD-YAP block -5, FBW7 activator 0, MITF inh 9 and GPR151 activ 0.
`CC(C)Oc1cc(O)c2c(=O)c(-c3ccc(O)cc3)coc2c1` gave TEAD-YAP block 57*, FBW7 activator 0, MITF inh 3 and GPR151 activ 0.
